Screen size: about 330,000 compounds; about 5,800 (1.8%) were called active.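 The calls were made as follows: active = inhibition above about 50% at the single tested dose (limit read from the data); inactive = the rest.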 Only a selection was taken, and actives are over-represented in it overall.

The inhibition is the drop in the measured response relative to a control, in per cent.

In this assay the target is Sentrin-specific protease 6 (Homo sapiens) (UniProt Q9GZR1). In words: inhibition of human SENP6 catalytic domain – biochemical, luminescence, uHTS, primary screen (AID 2599).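 Also: plate controls were DMSO wells with enzyme for no effect and DMSO wells lacking enzyme for full effect.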 As to conditions: Recombinant SENP6 catalytic domain, aminoluciferin luminescence; at 10 µM; stronger effect = higher value.
Sentrin-specific protease 6 (Homo sapiens), sequence (Q9GZR1 628-1112 limits assumed): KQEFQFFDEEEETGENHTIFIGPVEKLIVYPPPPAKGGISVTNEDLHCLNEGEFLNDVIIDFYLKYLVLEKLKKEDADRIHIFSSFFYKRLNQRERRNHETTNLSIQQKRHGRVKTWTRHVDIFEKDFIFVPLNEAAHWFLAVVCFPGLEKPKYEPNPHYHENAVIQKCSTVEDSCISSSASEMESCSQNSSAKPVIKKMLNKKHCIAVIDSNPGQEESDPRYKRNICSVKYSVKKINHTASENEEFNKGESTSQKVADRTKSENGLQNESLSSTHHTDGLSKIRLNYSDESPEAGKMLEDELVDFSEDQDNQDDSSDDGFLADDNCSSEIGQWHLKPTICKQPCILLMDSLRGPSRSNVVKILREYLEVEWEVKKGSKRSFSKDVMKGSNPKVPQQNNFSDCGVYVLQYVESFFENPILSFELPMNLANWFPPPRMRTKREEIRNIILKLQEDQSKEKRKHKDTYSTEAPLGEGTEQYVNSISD
With `CCCN1CC=C2C(C#N)=C(N)C(C#N)(C#N)C(c3cc(OC)ccc3OC)C2C1` (stereo not drawn), the inhibition was 0.193% (inactive).

Take `CNC(=S)Nc1ccc([N+](=O)[O-])cc1`: the inhibition is -24.9% (inactive).

As for `COC(=O)c1ccc(NCC(=O)N2CCCCCC2)cc1`, the inhibition is -9.61% (inactive).

Turning to `CC(=O)Nc1cccc(C(=O)OCC(=O)c2ccc3c(c2)OCO3)c1`, the inhibition was 83.6% (active).

As for `C=CCn1c(Cn2nnc3ccccc32)nnc1SCC(=O)N/N=C/c1cc(Br)cc(OC)c1O`, the inhibition was 20.6% (inactive).

`Cc1ccc(C(=O)N/N=C/c2cccc3ccccc23)cn1`: the inhibition was -7.6% (inactive).

Turning to `CC(NC(=O)Nc1cccc([N+](=O)[O-])c1)c1ccc2c(c1)OCO2` (stereo not drawn), the inhibition was -3.48% (inactive).

With `Cc1nn(C)cc1C(=O)c1ccccc1`, the inhibition was 0.575% (inactive).

`CN(C)/C=C(\C#N)C(=O)c1cccnc1Oc1cccc(F)c1`: the inhibition was -2.99% (inactive).

On to `COc1ccc(/C=N/OCC(=O)N(Cc2ccccc2)c2ccccc2C(=O)O)cc1`, for which the inhibition is -17.2% (inactive).

In the case of `Cn1cccc1C(=O)OCC(=O)NCCc1ccccc1`, the inhibition was 2.46% (inactive).

Regarding `Clc1ccc2nc(CSc3ccccc3)cn2c1`, the inhibition was 72.1% (active).

For the compound `COc1ccc(CCNC(=O)CCNS(=O)(=O)c2cc(Br)cnc2N)cc1OC`, the inhibition is -5.77% (inactive).

As for `CCN1CC=C2C(C#N)=C(N)C(C#N)(C#N)[C@H](c3ccoc3)[C@H]2C1`, the inhibition is 72.9% (active).

With `COc1cc2ccccc2cc1C(=O)Nc1nc(C)c(C(C)=O)s1`, the inhibition is 16.4% (inactive).

Regarding `CSCC[C@H](NC(=O)N1CCn2c1nc1ccccc12)C(=O)NC1CCCCC1`, the inhibition is -2.54% (inactive).

Turning to `Cc1occc1C(=O)Nc1cccc(Cn2cccn2)c1`, the inhibition is -1.37% (inactive).

For the compound `COc1ccccc1-n1nnnc1S(=O)(=O)Cc1ccc(Cl)cc1`, the inhibition was -13.9% (inactive).

Turning to `O=C(Nc1ccccc1-c1nc2ccccc2[nH]c1=O)c1cccs1`, the inhibition is 0.16% (inactive).

Regarding `Nc1ccc(-c2nnc(-c3ccc(-c4ccccc4)cc3)o2)cc1`, the inhibition was 53.4% (active).

Consider `CN1C(=O)/C(=C\c2cc(Br)cs2)c2ccccc21`, for which the inhibition was 66.3% (active).

Consider `O=C(/C=C/c1ccco1)NC(=S)Nc1ccccc1Br`, for which the inhibition was 6.12% (inactive).

For `COc1ccc(C(CNC(=O)c2cc3c(s2)CCCC3)N2CCOCC2)cc1` (stereo not drawn), the inhibition is 3.85% (inactive).

On to `COC(=O)N/N=C/c1ccc(/C=N/NC(=O)OC)cc1`, for which the inhibition was -17.5% (inactive).

For `Cc1cc(N/C=C\C(=O)c2ccc(Cl)c(Cl)c2)no1`, the inhibition was -3.41% (inactive).

In the case of `COc1ccc2oc(=O)cc(CN3CCOCC3)c2c1`, the inhibition is -0.296% (inactive).

As for `CCOC(=O)c1ccc(NC(=O)c2cc(=O)[nH]c3ccccc23)cc1`, the inhibition was -1.31% (inactive).

Consider `O=C(Nn1c(-c2ccc(Cl)cc2)nc2ccccc2c1=O)c1cccnc1Cl`, for which the inhibition was 1.41% (inactive).

Consider `Nc1ccc(-c2nnc(-c3ccccc3)o2)cc1`, for which the inhibition was 61.5% (active).

Turning to `O=c1oc2cc(O)ccc2cc1-c1ccc(F)cc1`, the inhibition is 98% (active).

Turning to `O=C(COc1ccc2oc3c(c2c1)CCCC3)Nc1ccccn1`, the inhibition was 56.4% (active).

For `C/C(=N\NC(=O)CSc1nc2ccccc2c(=O)n1-c1ccccc1C)c1cccs1`, the inhibition is 6.68% (inactive).

In the case of `Cc1c(C(=O)Nc2ccccc2)sc2nc3n(c(=O)c12)CCCCC3`, the inhibition is -15.7% (inactive).

For the compound `Cc1ccc(OC(=O)c2cc3ccccc3o2)cc1`, the inhibition is 72.6% (active).

Consider `COc1ccc2oc(C(=O)NCc3ccco3)c(C)c2c1`, for which the inhibition is -9.13% (inactive).

With `COc1ccc(NC(=O)CS(=O)(=O)c2ccccc2)cc1`, the inhibition was 13.2% (inactive).

Take `CCn1c(SCC(=O)Nc2cccc(F)c2)nnc1-c1cc2cc(Br)ccc2o1`: the inhibition is -0.574% (inactive).

For `Cc1noc(C)c1COc1ccc2ccc(=O)oc2c1`, the inhibition was -9.61% (inactive).

Take `O=C(CN(c1ccc2c(c1)OCCO2)S(=O)(=O)c1ccccc1)Nc1ccc2c(c1)OCO2`: the inhibition was 12.2% (inactive).

For the compound `CCOC(=O)c1cnc2[nH]c3ccccc3n2c1=O`, the inhibition was 83% (active).

Regarding `FC(F)(F)c1ccc(-n2cn[nH]c2=S)cc1`, the inhibition was -14.6% (inactive).

For `Cc1ccc(NC(=O)CN(C)CC(=O)Nc2cccc(F)c2)cc1[N+](=O)[O-]`, the inhibition is -3.74% (inactive).

As for `O=C(Nc1ccnn1C1CCN(Cc2cccc(OCCO)c2)CC1)C1CCCC1`, the inhibition was -17.8% (inactive).

With `O=C(O)CSc1nccn1-c1cccc(Cl)c1`, the inhibition was -22.5% (inactive).

For the compound `Cc1nn(-c2ccccc2)c2[nH]c(C(F)(F)F)cc(=O)c12`, the inhibition was -1.92% (inactive).

`CCc1ccc(N(C(=O)c2csnn2)C(C(=O)NC2CCCCC2)c2cccnc2)cc1` (stereo not drawn): the inhibition was -39% (inactive).

Turning to `COc1ccc(CCc2nc(-c3cccs3)no2)cc1`, the inhibition is 19.7% (inactive).

In the case of `CCCCC(c1nnnn1CS(=O)(=O)c1ccc(C)cc1)N1CCC(C(N)=O)CC1` (stereo not drawn), the inhibition is -48.9% (inactive).

Turning to `Cc1ccn(-c2cccc(-n3ccc(C)n3)n2)n1`, the inhibition is -0.107% (inactive).

Consider `Cc1oc2cc(Br)c(O)c(Br)c2c1C(=O)c1ccccc1`, for which the inhibition is -11.8% (inactive).

On to `N#C/C(=C(/O)COC(=O)COc1ccc(Cl)cc1)c1nc2ccccc2[nH]1`, for which the inhibition is -13.3% (inactive).

Regarding `CSc1cccc(NC(=O)CSc2ccccc2)c1`, the inhibition is -11% (inactive).

Consider `COc1cc(C(=O)NCC2(c3ccccc3)CCCC2)ccc1OC(C)C`, for which the inhibition is 2.81% (inactive).

Take `O=C1NNC(c2ccccc2)=N/C1=C\c1ccc(Cl)cc1`: the inhibition is 29.3% (inactive).

Regarding `Cc1cc2nc(-c3ccc(NC(=O)c4cccnc4)cc3)oc2cc1C`, the inhibition is -15% (inactive).

Consider `CC1=NN(C(N)=S)C(=O)C1N=Nc1cc(Cl)ccc1Cl` (stereo not drawn), for which the inhibition was 67.7% (active).

For `COc1ccc(S(=O)(=O)N2CCOCC2)cc1NC(=O)Cc1c(F)cccc1Cl`, the inhibition is 2.93% (inactive).

For the compound `CNc1nc(SC)nc(N(C#N)CC(=O)OC)n1`, the inhibition is 11.5% (inactive).

With `COc1ccc(CN(Cc2ccco2)S(=O)(=O)c2ccc(S(=O)(=O)N3CCCC3)cc2)cc1`, the inhibition was 3.07% (inactive).

Regarding `CC(=O)Oc1cccc(C(=O)Nc2ccccc2NC(=O)c2cccc(OC(C)=O)c2)c1`, the inhibition is 7.29% (inactive).

As to `Cc1c(NC(=O)C(C)OC(=O)c2ccccc2O)c(=O)n(-c2ccccc2)n1C` (stereo not drawn), the inhibition was -6.6% (inactive).

In the case of `CCC(CO)Oc1cc(NC(=O)c2ccc(Cl)cc2)c2ncn(C(C)C)c2c1` (stereo not drawn), the inhibition is -20.3% (inactive).

With `CN(Cc1nc2ccccc2s1)C(=O)c1ccc(F)cc1`, the inhibition was 2.3% (inactive).

`Cc1ccsc1C(=O)N/N=C/c1ccc([N+](=O)[O-])cc1`: the inhibition is 82.9% (active).

Take `C[C@H](NC(=O)C1CC(=O)N(c2ccc3c(c2)OCCO3)C1)C(=O)N1CCC(C(=O)O)CC1` (stereo partly drawn): the inhibition is -10.8% (inactive).

In the case of `COc1ccc(Cl)cc1NS(=O)(=O)c1cccc(C(=O)NC2CCC(O)CC2)c1` (stereo not drawn), the inhibition is 3.9% (inactive).

Consider `CC1(C)CC(=O)C=C(NCCCN2CCCC2=O)C1`, for which the inhibition was 4.58% (inactive).

Turning to `Cc1noc(/C=C/c2ccco2)c1S(=O)(=O)N1CCC(C(=O)N2CCc3ccccc32)CC1`, the inhibition was -4.32% (inactive).

In the case of `Cc1ccc(NC(=O)CCOc2ccccc2)cc1S(=O)(=O)Nc1ccccc1Cl`, the inhibition is 1.1% (inactive).

Regarding `Cn1c(Nc2cccc(Cl)c2)nc2ccccc21`, the inhibition is 21.9% (inactive).

As for `C=CCOc1ccc(/C=C2\SC(=S)N(CCC(=O)O)C2=O)cc1`, the inhibition is 100% (active).

Consider `O=C(Nc1nnc(Cc2ccccc2)s1)c1cnccn1`, for which the inhibition was -4.43% (inactive).

Turning to `COc1ccc(NS(=O)(=O)c2cc(C(=O)Nc3ccccc3C(=O)O)ccc2C)cc1`, the inhibition was -2.27% (inactive).

For `CCc1noc(C)c1C(=O)Nc1nc2ccc(OC)cc2s1`, the inhibition is 59.6% (active).

Consider `O=C(Nc1ccccc1Cl)O/N=C(/c1ccccc1)c1ccccn1`, for which the inhibition is 5.09% (inactive).

As for `COc1ccc(-c2cn3ccsc3n2)cc1`, the inhibition is 64% (active).

For the compound `Cc1cccc(C(=O)OCC(=O)NCC(C)C)c1O`, the inhibition was 9.44% (inactive).

For the compound `CC(C)OC(=O)C(C#N)c1nc2ccccc2nc1N1CCN(Cc2ccccc2)CC1` (stereo not drawn), the inhibition was 6.5% (inactive).

In the case of `O=C(CCC(=O)c1cccs1)Nc1nc2ccccc2s1`, the inhibition was -6.28% (inactive).

Regarding `Nc1ccn(CC(=O)N2CCN(c3ccccn3)CC2)c(=O)n1`, the inhibition is -3.83% (inactive).

As to `Cn1nc(-c2ccccc2)c(-c2nc(-c3ccc(Cl)cc3)no2)c1Cl`, the inhibition was 3.33% (inactive).

As for `CCCc1ccc(OCC(O)CN2CCN(CCO)CC2)cc1` (stereo not drawn), the inhibition is 5.43% (inactive).

On to `COc1cccc(NC(=O)COC(=O)c2ccc3ccccc3n2)c1`, for which the inhibition is -3.74% (inactive).

Regarding `Cc1ccc(S(=O)(=O)N2CCN(C(=O)CN3C(=O)NC(C)(c4ccc(Cl)cc4)C3=O)CC2)c(C)c1` (stereo not drawn), the inhibition was -2.29% (inactive).

With `CC(=O)Nc1ccc(NC(=O)C(NS(=O)(=O)c2ccc3c(c2)OCCO3)C(C)C)cc1` (stereo not drawn), the inhibition is 16.7% (inactive).

`CCCc1ccc(OCc2ccc(C(=O)N/N=C/c3cccc([N+](=O)[O-])c3)o2)c(OC)c1`: the inhibition was -3.27% (inactive).

Turning to `CCC(C)CN1CCC(CO)(Cc2ccccc2Cl)CC1` (stereo not drawn), the inhibition was 8.24% (inactive).

`Cc1ccc(-c2nc(-c3ccncc3)no2)c(C)c1`: the inhibition is 49.8% (inactive).

Take `Clc1ccccc1SCc1nc2ccccc2[nH]1`: the inhibition is 39.4% (inactive).

As for `O=C(COc1ccccc1)N1CCN=C1SCc1cccc(F)c1`, the inhibition is -16.4% (inactive).

Take `CCOC(=O)Cc1csc(SCC(=O)NC(C)C23CC4CC(CC(C4)C2)C3)n1` (stereo not drawn): the inhibition was -13.9% (inactive).

Regarding `O=C(NCC(c1ccco1)N1CCc2ccccc2C1)c1ccccc1Cl` (stereo not drawn), the inhibition is -27.1% (inactive).

For the compound `CN(CCO)c1ccc(/C=N/Nc2nncc3ccccc23)cc1`, the inhibition was 96.7% (active).

As to `O=C(Nc1ccn(Cc2ccccc2)n1)c1n[nH]c([N+](=O)[O-])c1Cl`, the inhibition was 98.2% (active).

In the case of `O=C(COC(=O)c1n[nH]c2ccccc12)Nc1ccccc1Br`, the inhibition is -4.53% (inactive).

`O=C1CC(c2ccccc2)=NN1c1ccc([N+](=O)[O-])cc1`: the inhibition is 75.3% (active).

For `COc1ccccc1CCNC(=O)CSc1nnc2ccc(-c3cccnc3)nn12`, the inhibition was 17% (inactive).

In the case of `Nc1ncc(-c2cc3ccccc3oc2=O)s1`, the inhibition is 92.4% (active).
